Test results published in PubChem BioAssay AID720597 (Broad Institute, 2013).
Potency and affinity values are given separately. Active and inactive are the calls of the source.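 Rule for the calls: active = fitted half-maximal dose no more than twice the top valid tested dose, for compounds that lower signal; inconclusive = fit invalid, or curve flat with activity between -70 and -30; inactive = potency past limit, curve flat within ±30, or signal increasing.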

Target: NAD-dependent protein deacylase sirtuin-5, mitochondrial (Homo sapiens) (UniProt Q9NXA8)
Assay: SIRT5 deacylase inhibitors, dose response, biochemical, fluorescence imaging, cherry-pick, set 6 (AID 720597);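 note: lower AMC signal can also come from blocking the trypsin step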
Settings: Purified SirT5, succinyl-peptide-AMC/trypsin fluorescence; series mostly up to 15 µM

NAD-dependent protein deacylase sirtuin-5, mitochondrial (Homo sapiens), sequence (Q9NXA8 whole entry, looked up): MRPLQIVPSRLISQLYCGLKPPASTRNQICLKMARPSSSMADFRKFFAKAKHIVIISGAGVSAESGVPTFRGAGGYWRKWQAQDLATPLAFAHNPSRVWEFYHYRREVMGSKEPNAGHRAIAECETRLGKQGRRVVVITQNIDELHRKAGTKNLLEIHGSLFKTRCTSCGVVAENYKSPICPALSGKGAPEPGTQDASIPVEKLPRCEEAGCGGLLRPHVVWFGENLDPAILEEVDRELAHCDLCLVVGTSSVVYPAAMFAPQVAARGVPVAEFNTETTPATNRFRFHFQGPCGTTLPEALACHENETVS

outcome, inactive:
COc1ccc(S(=O)(=O)Nc2ccc3c(c2)C(=O)N([C@H](C)CO)C[C@@H](C)[C@H](CN(C)S(=O)(=O)c2ccc(Cl)cc2)OCCCC[C@H](C)O3)cc1
CCS(=O)(=O)N1CC2(C1)CN(S(=O)(=O)c1cn(C)cn1)[C@@H](CO)c1[nH]c3cc(OC)ccc3c12
O=C(NC1CCCCC1)[C@@H]1[C@@H](CO)[C@@H]2Cn3c(cccc3=O)[C@H]1N2CC1CCCCC1
COc1ccc(S(=O)(=O)N(C)C[C@H]2OCCCC[C@@H](C)Oc3ccc(NS(=O)(=O)c4ccc(C)cc4)cc3C(=O)N([C@@H](C)CO)C[C@H]2C)cc1
COc1ccc(S(=O)(=O)Nc2ccc3c(c2)CC(=O)N([C@@H](C)CO)C[C@@H](C)[C@H](CN(C)S(=O)(=O)c2ccc(C)cc2)O3)cc1
CC(C)NC(=O)N1CCCCN2[C@H](C1)[C@@H](c1ccc(C#CC3CC3)cc1)[C@@H]2CO
C[C@@H]1CN([C@@H](C)CO)C(=O)c2cc(C#CCN(C)C)cnc2O[C@H]1CN(C)Cc1ccncc1
O=C(NCC[C@H]1CC[C@@H](NS(=O)(=O)c2cccc(F)c2)[C@H](CO)O1)C1CCOCC1
COc1ccc(S(=O)(=O)N(C)C[C@H]2Oc3cc(C#CC4CC4)ccc3S(=O)(=O)N([C@@H](C)CO)C[C@H]2C)cc1
C[C@@H]1CN([C@@H](C)CO)C(=O)Cc2cc(NC(=O)CCCCCC(=O)Nc3ccccc3N)ccc2O[C@@H]1CN(C)Cc1ccc(Oc2ccccc2)cc1
